Molecules are shown by their SMILES. About 220 (9.2%) of roughly 2,400 compounds were called active. For the sample, actives were picked, then their nearest neighbours and some compounds at random. Values without a mark were called inactive.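 How the source made its calls: active means signal change above the mean of dofetilide-free buffer controls plus 3 SD, so a positive margin; inactive means the rest.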

This assay in a line: nonspecific flux effects in parental CHO-K1, confirmation, counter-screen for hERG block protection project, cell-based, CHO-K1 parental line, FluxOR thallium flux (AID 1839).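 Further: compounds applied alone with no dofetilide to cells lacking hERG.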 As to conditions: CHO-K1 parental cells, FluxOR thallium flux fluorescence; at 10 µM. A general note: Counterscreens check selectivity or assay interference.
Regarding `CC(C)c1ccc(/C=N/n2c(COc3ccccc3)n[nH]c2=S)cc1`, the signal change vs control minus 3*SD hit threshold (margin above threshold, higher = more increase) is -21.3%.
In the case of `Cc1ccccc1NC(=O)CN1C(=O)S/C(=C\c2ccc(-c3cccc(C(=O)O)c3C)o2)C1=O` it was -33.5%.
In the case of `CC(NC(=O)NC1CCCCC1)c1ccccc1` (configuration not stated) it was -8.9%; in that of `Cc1sc2ncnc(SCC(=O)c3ccc(O)cc3O)c2c1C`, -22.1%; in that of `CCCCN1C(=O)/C(=C2/Sc3ccc(Cl)cc3N2CC)SC1=S`, -39.8%.
The figure for `COc1ccc(NC(=O)C(=O)NNC(=O)c2ccc(Cl)cc2Cl)cc1` is -20.1%; for `O=C(NC(=S)Nc1cc(C(F)(F)F)ccc1Cl)c1ccccc1` it is -22.9%; for `CC(NC(=O)c1ccc(Br)cc1)c1ccc2c(c1)CCCC2` (configuration not stated) it is 2.4% (active).
On to `O=C1Nc2ccc(Br)cc2C1Cc1ccccc1F` (configuration not stated), for which the signal change vs control minus 3*SD hit threshold (margin above threshold, higher = more increase) was -42.3%.
With `O=C(NC(=S)N1CCN(c2nc(-c3ccccc3)cs2)CC1)c1cncc(Br)c1`, the signal change vs control minus 3*SD hit threshold (margin above threshold, higher = more increase) was -12.3%.
In the case of `O=C(NC(=S)N(CCc1ccccc1)CCc1ccccc1)c1ccco1` it was -17.5%; in that of `O=C(NC(=S)N1CCN(c2ccccc2)CC1)c1ccccc1`, -8.7%; in that of `CN1C(=O)CSc2ccc(NC(=O)N3CCc4ccccc43)cc21`, -32.3%.
The figure for `Cc1ccc(C(=O)Nc2nc3ccccc3c(=O)s2)cc1` is -16.6%.
With `CSC(=S)N/N=C/c1ccccc1`, the signal change vs control minus 3*SD hit threshold (margin above threshold, higher = more increase) was 18.1% (active).
In the case of `CN(C(=S)NC(=O)c1ccc(F)cc1)C1CCCCC1` it was -31.9%.
On to `CCc1cc2c(=O)n(CCC(C)C)c(=S)[nH]c2s1`, for which the signal change vs control minus 3*SD hit threshold (margin above threshold, higher = more increase) is 26.1% (active).
In the case of `COc1ccc(/C=N/NC(=O)C(=O)N2CCCC2)cc1` it was -11.5%; in that of `Cc1cc(=S)nc(-c2ccccn2)[nH]1`, -18.7%; in that of `C/C(=C\C(=O)c1ccccc1)NNC(=O)c1ccc(Cl)cc1`, -4.7%.
The figure for `Cc1ccc(-c2onc3ccc(Cl)cc23)cc1` is -25.3%.
The figure for `COc1ccc(C(=O)CC(=O)C(=O)Nc2ccc(C)c(Cl)c2)cc1` is -23%.
On to `Cc1onc(-c2ccccc2)c1C(=O)NC(=S)Nc1sc2c(c1C#N)CCC(C)C2` (configuration not stated), for which the signal change vs control minus 3*SD hit threshold (margin above threshold, higher = more increase) was -18.7%.
As to `COc1cc(/C=C2/SC(=S)N(CC(=O)O)C2=O)ccc1OCC(=O)Nc1ccc(C)c(C)c1`, the signal change vs control minus 3*SD hit threshold (margin above threshold, higher = more increase) is -34.3%.
`CCCn1c(SCN2C(=O)c3ccccc3C2=O)nc2cc(Cl)ccc2c1=O`: the signal change vs control minus 3*SD hit threshold (margin above threshold, higher = more increase) was -10.9%.
In the case of `Cc1ccc(C(=O)N2CCN(c3ccccc3)CC2)cc1S(=O)(=O)N1CCCC1` it was -7.2%; in that of `Cc1ccccc1NC(=O)C(=O)NNC(=O)COc1ccc2ccccc2c1`, -2.5%.

(Values after PubChem BioAssay AID1839 (Johns Hopkins Ion Channel Center, 2009).)
